Results: PubChem BioAssay (Tox21)
Results filed as inconclusive are left out. The source made the active and inactive calls. Unless noted, the call rests on the fitted dose curve.

Key:
[1] = Nuclear factor erythroid 2-related factor 2/antioxidant responsive element (Nrf2/ARE) small molecule agonists: qHTS cell viability counter screen in human keratinocytes (AID 1919968; active means well fitted curve in the direction sought with a large enough effect in the repeat runs; an effect the other way counts as inactive or inconclusive; further: nearly all actives have a fitted effect of over 55% in size)
Procedure, shortened: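 KeratinoSens cells (HaCaT keratinocytes stably carrying an ARE-luciferase reporter) were seeded at 1,500 cells/well and rested 5 h at 37 C/5% CO2. They were then exposed to compounds in DMSO for 23 h. Viability was read by CellTiter-Fluor fluorescence after 1 h.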

[2] = molecular target: Gonadotropin-releasing hormone receptor (Homo sapiens) (UniProt P30968); experiment: Human gonadotropin-releasing hormone receptor (GnRHR) small molecule agonists, calcium flux assay in GnRHR-HEK293 cells (AID 1920063); further: nearly all actives have a fitted effect of over 35% in size
Gonadotropin-releasing hormone receptor (Homo sapiens), sequence (P30968 whole entry, looked up): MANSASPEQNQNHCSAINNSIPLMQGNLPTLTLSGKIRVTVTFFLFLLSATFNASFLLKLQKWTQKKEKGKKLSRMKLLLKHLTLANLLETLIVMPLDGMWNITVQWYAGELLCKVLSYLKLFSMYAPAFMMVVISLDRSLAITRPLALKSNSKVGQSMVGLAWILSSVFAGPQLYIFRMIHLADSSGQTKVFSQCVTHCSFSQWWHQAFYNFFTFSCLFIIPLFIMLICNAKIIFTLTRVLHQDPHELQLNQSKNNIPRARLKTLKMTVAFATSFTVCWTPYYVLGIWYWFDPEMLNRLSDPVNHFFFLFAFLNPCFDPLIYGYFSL
Procedure, shortened: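 HEK293 cells stably expressing human GnRHR were plated 18 h at 37 °C, loaded with calcium dye 1 h at 37 °C, then given compound in agonist mode; fluorescence (Ex/Em 480/540) read kinetically for 3 min at 1 s intervals.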

[3] = molecular target: KiSS-1 receptor (Homo sapiens) (UniProt Q969F8); experiment: Human kisspeptin (KISS1R) small molecule agonists, calcium flux assay in KISS1R-HEK293 cells (AID 1920064; active means well fitted curve in the direction sought with a large enough effect in the repeat runs; an effect the other way counts as inactive or inconclusive)
KiSS-1 receptor (Homo sapiens), sequence (Q969F8 whole entry, looked up): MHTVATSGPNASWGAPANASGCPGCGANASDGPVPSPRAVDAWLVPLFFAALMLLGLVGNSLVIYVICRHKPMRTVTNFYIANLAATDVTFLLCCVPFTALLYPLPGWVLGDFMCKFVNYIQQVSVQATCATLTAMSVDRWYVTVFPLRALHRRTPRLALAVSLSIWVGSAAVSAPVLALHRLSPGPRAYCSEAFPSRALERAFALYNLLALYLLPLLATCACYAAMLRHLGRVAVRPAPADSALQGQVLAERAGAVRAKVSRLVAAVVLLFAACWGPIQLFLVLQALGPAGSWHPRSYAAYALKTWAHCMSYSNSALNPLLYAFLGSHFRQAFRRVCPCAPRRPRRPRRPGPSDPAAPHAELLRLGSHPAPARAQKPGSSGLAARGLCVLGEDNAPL
Procedure, shortened: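 HEK293 cells stably expressing human KISS1R were plated 18 h at 37 °C, loaded with calcium dye for 1 h at 37 °C, then given compound by pin tool. Fluorescence (Ex/Em 480/540) was read kinetically for 3 min.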

[4] = G protein-coupled receptor (GPCR) small molecule agonists, calcium flux assay: HEK293 wild type cell line counter screen (AID 1920065)
Procedure, shortened: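 Cells were plated and cultured 18 h at 37 C/5% CO2, then loaded with calcium dye for 1 h at 37 C. Compounds in DMSO were pin-transferred in agonist mode, and fluorescence (Ex/Em 480/540) was read kinetically for 3 min at 1 s intervals.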

[5] = p53 small molecule agonists, cell-based qHTS assay with human liver microsomes (AID 1963577)
Procedure, shortened: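 Compounds act here after metabolic activation: human liver microsomes and NADPH, both at 0.5 mg/mL final, were co-added to p53RE-bla cells. Incubation ran 16 h at 37 C, followed by LiveBLAzer detection.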

[6] = p53 small molecule agonists, cell-based qHTS assay with rat liver microsomes (AID 1963578)
Procedure, shortened: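 Read-out is beta-lactamase reporter fluorescence (LiveBLAzer, 2 h, room temperature, dark) in p53RE-bla cells treated 16 h at 37 C with compound, rat liver microsomes and NADPH, both 0.5 mg/mL final.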

[7] = p53 small molecule agonists, cell-based qHTS assay with human liver microsomes: qHTS cell viability counter screen (AID 1963579); further: nearly all actives have a fitted effect of over 45% in size
Procedure, shortened: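 Cells carrying the p53 response-element beta-lactamase reporter are treated for 16 h at 37 C with test compounds in the presence of human liver microsomes and NADPH (both 0.5 mg/mL final); ATP-based CellTiter-Glo luminescence then reports viability.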

[8] = p53 small molecule agonists, cell-based qHTS assay with rat liver microsomes: qHTS cell viability counter screen (AID 1963580); further: nearly all actives have a fitted effect of over 45% in size
Procedure, shortened: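 HCT-116 p53RE-bla, 4,000 cells/well, 5 h pre-incubation; cpd + rat liver microsomes 0.5 mg/mL + NADPH 0.5 mg/mL (final); 16 h, 37 C; CellTiter-Glo, 30 min RT; luminescence.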

[9] = p53 small molecule agonists, cell-based qHTS assay: qHTS cell viability counter screen (AID 1963581); further: nearly all actives have a fitted effect of over 45% in size
Procedure, shortened: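 p53RE-bla HCT-116 cells were exposed to compounds for 16 h at 37 C; after the beta-lactamase FRET read in the same wells, CellTiter-Glo was added and luminescence (intracellular ATP) read after 30 min at room temperature.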

[10] = p53 small molecule agonists, cell-based qHTS assay (AID 1963582; active means well fitted activation curve with a large enough effect in the signal ratio in the repeat runs, not every such curve was filed as active; the % refers to the signal ratio)
Procedure, shortened: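 p53RE-bla beta-lactamase reporter cells rested 5 h at 37 C/5% CO2, then received compounds in DMSO by pin transfer and were incubated 16 h at 37 C. LiveBLAzer B/G FRET substrate was loaded for 2 h at room temperature before fluorescence reading.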

[11] = molecular target: 5-hydroxytryptamine receptor 2A (Homo sapiens) (UniProt P28223); experiment: 5-hydroxytryptamine receptor 2A (HTR2A) small molecule antagonists, cell-based qHTS assay (AID 1963586); further: nearly all actives have a fitted effect of over 45% in size
5-hydroxytryptamine receptor 2A (Homo sapiens), sequence (P28223 whole entry, looked up): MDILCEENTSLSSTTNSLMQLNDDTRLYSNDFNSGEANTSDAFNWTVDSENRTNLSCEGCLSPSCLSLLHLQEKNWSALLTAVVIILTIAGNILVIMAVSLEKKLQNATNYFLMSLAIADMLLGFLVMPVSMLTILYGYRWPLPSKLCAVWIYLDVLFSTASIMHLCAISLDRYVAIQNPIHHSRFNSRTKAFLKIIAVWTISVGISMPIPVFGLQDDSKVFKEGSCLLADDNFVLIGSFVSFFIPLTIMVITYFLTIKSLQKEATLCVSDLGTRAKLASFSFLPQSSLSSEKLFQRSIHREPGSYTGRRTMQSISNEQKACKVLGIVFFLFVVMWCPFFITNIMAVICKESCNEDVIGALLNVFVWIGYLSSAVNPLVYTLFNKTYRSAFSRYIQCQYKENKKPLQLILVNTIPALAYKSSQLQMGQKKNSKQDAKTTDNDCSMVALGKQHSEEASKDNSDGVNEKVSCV
Procedure, shortened: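 Antagonist-mode intracellular calcium assay: DOI (4 nM) added after 5 min compound pre-incubation at room temperature to dye-loaded HTR2A-CHO cells. Fluorescence followed for 3 min, sampled every second.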

[12] = molecular target: 5-hydroxytryptamine receptor 2A (Homo sapiens) (UniProt P28223); experiment: 5-hydroxytryptamine receptor 2A (HTR2A) small molecule agonists, cell-based qHTS assay (AID 1963587); further: nearly all actives have a fitted effect of over 30% in size
Procedure, shortened: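 Kinetic calcium-flux fluorescence (2 min, 1 sec intervals) after compound addition in agonist mode. HTR2A-CHO cells were cultured 18 h, then dye-loaded 1 h at 37 C.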

[13] = molecular target: Muscarinic acetylcholine receptor M1 (Homo sapiens) (UniProt P11229); experiment: Cholinergic receptor muscarinic 1 (CHRM1) small molecule antagonists, cell-based qHTS assay (AID 1963588); further: nearly all actives have a fitted effect of over 40% in size
Muscarinic acetylcholine receptor M1 (Homo sapiens), sequence (P11229 whole entry, looked up): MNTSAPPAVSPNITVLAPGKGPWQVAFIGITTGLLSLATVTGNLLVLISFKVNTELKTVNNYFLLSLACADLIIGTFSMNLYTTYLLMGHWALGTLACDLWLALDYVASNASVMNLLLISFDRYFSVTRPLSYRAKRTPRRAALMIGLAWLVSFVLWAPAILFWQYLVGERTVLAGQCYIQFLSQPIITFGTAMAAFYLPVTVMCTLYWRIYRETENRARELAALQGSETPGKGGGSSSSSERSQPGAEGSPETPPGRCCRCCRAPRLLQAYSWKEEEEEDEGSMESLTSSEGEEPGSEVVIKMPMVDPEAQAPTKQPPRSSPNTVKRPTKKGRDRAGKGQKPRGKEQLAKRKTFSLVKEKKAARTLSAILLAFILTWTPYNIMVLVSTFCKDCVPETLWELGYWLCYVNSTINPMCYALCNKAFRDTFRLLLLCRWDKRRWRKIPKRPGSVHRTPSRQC
Procedure, shortened: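 CHRM1-CHO calcium-flux assay, antagonist mode. Cells were seeded 18 h, dye-loaded 1 h at 37 C and given compound for 5 min at RT, then acetylcholine was added at 50nM. FDSS fluorescence was read 3 min; 15 concentrations, three runs.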

[14] = molecular target: D(2) dopamine receptor (Homo sapiens) (UniProt P14416); experiment: Dopamine D2 receptor (DRD2) small molecule antagonists, cell-based qHTS assay (AID 1963595; active means well fitted inhibition curve with a large enough effect in the signal ratio in the repeat runs, with a control signal flat; the % refers to the signal ratio)
D(2) dopamine receptor (Homo sapiens), sequence (P14416 whole entry, looked up): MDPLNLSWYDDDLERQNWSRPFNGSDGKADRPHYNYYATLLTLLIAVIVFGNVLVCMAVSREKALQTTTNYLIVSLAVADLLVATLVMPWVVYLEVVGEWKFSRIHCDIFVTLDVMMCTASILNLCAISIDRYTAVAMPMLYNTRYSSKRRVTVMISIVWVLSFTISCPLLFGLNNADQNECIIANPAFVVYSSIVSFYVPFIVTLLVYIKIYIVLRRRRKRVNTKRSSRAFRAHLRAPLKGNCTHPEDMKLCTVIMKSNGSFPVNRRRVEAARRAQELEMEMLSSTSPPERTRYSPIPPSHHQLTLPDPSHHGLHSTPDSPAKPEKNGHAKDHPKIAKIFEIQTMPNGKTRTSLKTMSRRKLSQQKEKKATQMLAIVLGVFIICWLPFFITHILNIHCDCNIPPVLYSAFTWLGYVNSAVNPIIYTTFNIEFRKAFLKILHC
Procedure, shortened: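 HTRF cAMP read-out at 665 and 620 nm emission (340 nm excitation). Antagonist mode: compounds were tested against 12 nM quinpirole in DRD2-HEK293 cells, with 200 nM NKH477 raising cAMP and 0.1 mM Ro20-1724 blocking its breakdown.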

[15] = molecular target: Muscarinic acetylcholine receptor M1 (Homo sapiens) (UniProt P11229); experiment: Cholinergic receptor muscarinic 1 (CHRM1) small molecule agonists, cell-based qHTS assay (AID 1963589); further: nearly all actives have a fitted effect of over 35% in size
Procedure, shortened: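 CHO cells stably expressing human CHRM1, seeded 18 h at 37 C/5% CO2, dye-loaded 1 h at 37 C, then given compound in agonist mode; intracellular calcium fluorescence read kinetically at 1 s intervals. Fifteen concentrations, three independent runs.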

[16] = cAMP Responsive Elements (CRE) small molecule agonists, cell-based qHTS assay (AID 1963590)
Procedure, shortened: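 CRE-bla HEK 293T cells in DMEM with 10% dialyzed FBS, NEAA, pyruvate and 25 mM HEPES were plated 18 h at 37 C/5% CO2, then exposed to compounds in DMSO for 3 h before LiveBLAzer B/G FRET substrate addition.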

[17] = cAMP Responsive Elements (CRE) small molecule antagonists, cell-based qHTS assay (AID 1963591; active means well fitted inhibition curve with a large enough effect in the signal ratio in the repeat runs, not every such curve was filed as active; the % refers to the signal ratio)
Procedure, shortened: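 CRE-bla HEK293T cells were plated 18 h at 37 °C/5% CO2, pinned with compound in DMSO, then stimulated with NKH477 at 0.25 uM final for 3 h. LiveBLAzer B/G FRET substrate was added and plates incubated 2 h at room temperature.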

[18] = molecular target: Beta-2 adrenergic receptor (Homo sapiens) (UniProt P07550); experiment: Adrenergic beta2 receptor (ADRB2) small molecule antagonists, cell-based qHTS assay (AID 1963592); further: series mostly up to about 92 µM; nearly all actives have a fitted effect of over 50% in size
Beta-2 adrenergic receptor (Homo sapiens), sequence (P07550 whole entry, looked up): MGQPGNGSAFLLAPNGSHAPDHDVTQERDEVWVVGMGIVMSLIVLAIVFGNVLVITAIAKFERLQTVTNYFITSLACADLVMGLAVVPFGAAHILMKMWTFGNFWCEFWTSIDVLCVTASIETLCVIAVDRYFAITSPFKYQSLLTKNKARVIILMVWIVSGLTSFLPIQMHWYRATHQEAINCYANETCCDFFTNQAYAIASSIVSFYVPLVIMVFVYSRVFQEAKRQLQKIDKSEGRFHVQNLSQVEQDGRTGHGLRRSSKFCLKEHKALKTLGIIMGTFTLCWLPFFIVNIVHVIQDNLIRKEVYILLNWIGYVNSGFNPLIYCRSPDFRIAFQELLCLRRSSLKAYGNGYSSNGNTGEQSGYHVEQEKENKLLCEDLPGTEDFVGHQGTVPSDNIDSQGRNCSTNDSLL
Procedure, shortened: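 Cells (CHO, stable ADRB2 overexpression) incubated 18-20hr at 37C; compounds added from DMSO; agonist mix (1nM isoproterenol, 100uM IBMX, 25uM Ro-20-1724) added; 0.5hr RT; d2-cAMP and anti-cAMP-cryptate added; 1hr RT; 665/615 nm read.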

[19] = molecular target: D(2) dopamine receptor (Homo sapiens) (UniProt P14416); experiment: Dopamine D2 receptor (DRD2) small molecule agonists, cell-based qHTS assay (AID 1963594); further: nearly all actives have a fitted effect of over 35% in size
Procedure, shortened: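 cAMP accumulation in DRD2-HEK293 cells measured by HTRF after 1 h detection; compounds added 10 min before NKH477 (200nM […]) forskolin-analogue stimulation, 30 min at room temperature, with Ro20-1724 present at 0.1 mM final.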

[20] = molecular target: Beta-2 adrenergic receptor (Homo sapiens) (UniProt P07550); experiment: Adrenergic beta2 receptor (ADRB2) small molecule agonists, cell-based qHTS assay (AID 1963593);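 further: CHO cells stably overexpressing human ADRB2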
Procedure, shortened: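 CHO cells stably over-expressing ADRB2 were plated overnight at 37C, then dosed with compounds plus a stimulation mix containing 100uM IBMX and 25uM Ro-20-1724 for 0.5hr at room temperature. cAMP was measured by HTRF competition, 1hr.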

Measured: Potency

CC(C(=O)O)c1ccc(C(=O)c2cccs2)cc1 (configuration not stated)
not listed: [15] | [16] | [17] | [18] | [19] | [20]
inactive: all other assays above

Nc1nc2ccccc2n1Cc1ccc(F)cc1
not listed: [11] | [20]
inactive: all other assays above

Clc1ccc(C(Cn2ccnc2)OCc2ccc(Sc3ccccc3)cc2)c(Cl)c1 (configuration not stated)
not listed: [11] | [12] | [20]
inactive: all other assays above

SCCc1cnccn1
not listed: [16] | [17]
inactive: all other assays above
